Laboratory results: ChEMBL document CHEMBL3988442, “University of Dundee, Small-Polar-MMV Screening Library” (2021)
Screen size: about 48,000 compounds; about 13,000 (27%) showed an effect of 50% or more. This is one part of the list.

system: Wolbachia pipientis; assay: Anti-Wolbachia Cell-Based Screen; assay type: functional; parameters: scale not given: in the data most compounds retested in dose-response had high values; details: 5 µM

SMILES	Percent Effect [%]
COc1cc(F)c(C(=O)NCc2cc(C)on2)c(F)c1	-19.16
COc1ccc2c(c1)C(NCCc1c(C)noc1C)CCCO2 (stereo unspecified)	-2.374
CC(C)N1CC2(CCCN(Cc3noc(C4CCCC4)n3)C2)CCC1=O (stereo unspecified)	0.7717
CN(C)C(CNC(=O)c1nc(N2CCOCC2)ncc1Cl)c1cccs1 (stereo unspecified)	4.739
Cn1nc(COCC2CC2)c2c1CCN(Cc1cccs1)C2.O=C(O)C(F)(F)F	99.16
CC(C)(C)n1cc(CNC2CCN(C(=O)c3ccco3)CC2)cn1	-4.791
O=C(CCCOCc1ccccc1)N1CCCC1c1ccccn1 (stereo unspecified)	-5.136
CN(C)C(=O)CN1C[C@@H]2CC[C@H](C1)N(Cc1ccccc1OCCO)C2	-40.78
O=c1cc(CN2CCCC2)nc2n1CCCN(S(=O)(=O)C1CC1)C2	95.22
Cc1cnc(N2CCC3(CC2)CCN(c2cncnc2)C3=O)nc1	-8.08
Cl.O=C(O)CC1CN(Cc2ccccc2)CCO1 (stereo unspecified)	-7.682
CCC[C@H]1CN(S(C)(=O)=O)C[C@@H]1NC(=O)CCCn1ccnc1	0.7566
O=C(NCc1cccc(F)c1)c1cccc(C(=O)N2CCCC2)n1	8.268
Cc1ccc(CN2CCC3(CC2)CC(c2cccnc2)CO3)s1.O=C(O)C(F)(F)F.O=C(O)C(F)(F)F (stereo unspecified)	-3.874
CN1CCO[C@@H]2CN(C(=O)Cc3cccs3)CC[C@@H]2C1.O=C(O)C(F)(F)F	104.2
COCC(=O)N1CCN(Cc2cccnc2)c2ncccc2C1.O=C(O)C(F)(F)F.O=C(O)C(F)(F)F	107.3
CS(=O)(=O)N1Cc2cnn(CC3CC3)c2C(COCC2CC2)C1.O=C(O)C(F)(F)F (stereo unspecified)	-10.17
Cc1cccc(NC2CCN(C(=O)Nc3ccc(F)cc3C)CC2)n1	119.5
CCOC(=O)C1CCN(C(=O)CN2CCCC2c2ccsc2)CC1 (stereo unspecified)	0.9272
CCc1nnc2n1CCN(Cc1csc(-c3ncccn3)n1)C2	-18.32
O=C(NCCCc1cccs1)N1CCCCC1CCO (stereo unspecified)	-11.71
CC(C)Nc1cccc(C(=O)NCC(O)c2ccc(F)cc2F)c1 (stereo unspecified)	1.201
Cc1ccccc1S(=O)(=O)N1CCc2c(ncnc2N(C)C)C1	-0.5839
NS(=O)(=O)N1CCC(C(=O)Nc2cccc(OC(F)F)c2)CC1	23.74
O=C(c1ccccc1)N1CC[C@H]2C[C@@H](c3nnc(C4CC4)o3)O[C@@H]2C1	70.82
Cc1ccc(-c2ncc(CNc3cnccc3CO)s2)o1	8.317

SMILES	Percent Effect [%]
Cc1nn(C)c(C)c1NC(=O)CN1CCc2c(nc(C3CC3)n2C)C1	-19.95
COCC1c2nnn(CC3CC3)c2CCN1C(=O)Cc1cccs1 (stereo unspecified)	9.028
CCc1nc(C(=O)NCc2ccc(N3CCNC(=O)C3)c(F)c2)c[nH]1	-14.99
CC(=O)NC1CCCN(C(=O)NCc2ccc(-c3ccn[nH]3)cc2)C1 (stereo unspecified)	11.01
O=C(c1ncoc1C1CCCO1)N1CC2(CCCC2)c2ccccc21 (stereo unspecified)	-7.876
CC(=O)N1CCC2(CC1)CC(N1CCOCC1)c1ccc(C)cc12.O=C(O)C(F)(F)F (stereo unspecified)	0.6002
COc1cc(-c2cnnc(NCCSC)n2)cc(OC)c1OC	-5.891
Cc1ccc(-c2ccnc(NC(C)c3ncc[nH]3)n2)c(C)n1 (stereo unspecified)	7.863
CSCC[C@H](N)C(=O)NCc1cc2n(n1)CCCN(C(=O)N(C)C)C2	122.1
CC(C)CNC(=O)c1cc(C2CC2)nc2c1c(C1CCCN1)nn2C (stereo unspecified)	129.8
CCCS(=O)(=O)N1CCC2(CC1)CCn1c(-c3cnn(C)c3)cnc12.O=C(O)C(F)(F)F	-1.785
CCCc1nc(CN2CCc3c(ncn3C3CC3)C2)cs1	72.74
Cn1c(CN2CCOCC2)nnc1C1CCCN(CC(N)=O)C1 (stereo unspecified)	-18.54
COc1cc(CC2CC(C(N)=O)=NO2)cc2c1OCO2 (stereo unspecified)	107.2
Cc1noc(C)c1CNC[C@@]1(COc2cccnc2)C[C@@H](O)[C@@H](O)C1.Cl.Cl	-8.065
COc1ccccc1N1CCC(CNC(=O)CN2CSCC2=O)C1 (stereo unspecified)	-5.034
O=C(O)C(c1ccc2c(c1)OCCO2)N1CCC(N2CCSCC2)CC1 (stereo unspecified)	114.8
O=C(c1cn(CC(=O)N2CCCCCC2)c2ccccc12)C1CC1	-6.817
Cc1ccc(CN2CC[C@@H]3[C@@H](CO[C@H]3CN3CCN(C)CC3)C2)s1.O=C(O)C(F)(F)F.O=C(O)C(F)(F)F.O=C(O)C(F)(F)F	97.55
CCc1ccc(C(=O)N2CCC3(CCC(=O)N(CCN(C)C)C3)CC2)[nH]1	-7.538
CCN(CCn1cccn1)Cc1nc(-c2cccs2)oc1C	6.026
CC(=O)N[C@@H](CC(C)C)C(=O)N1CCC(n2cc(CO)nn2)CC1	-15.95
O=c1[nH]c2ccccc2cc1CNCCCN1CCOCC1	102.3
COc1cc(C(=O)N(Cc2cnn(C)c2)C(C)C)ccc1OCC(N)=O	4.705
CS(=O)(=O)c1nccn1CCOc1ccc(F)cc1Cl	1.333
